Vif-A3G inh: Vif-A3G binding inhibition; 410,000 tested, 0.076% active; AID 602310; Potency, µM (series often up to 46.1 µM), actives largely listed as inhibitors; HeLa A3G-eYFP + Vif (tagged APOBEC3G with the HIV-1 protein that degrades it), YFP fluorescence, overnight; Q9HC16; further: nearly all actives have a fitted effect of over 60% in size
Target sequence (Q9HC16 whole entry, looked up): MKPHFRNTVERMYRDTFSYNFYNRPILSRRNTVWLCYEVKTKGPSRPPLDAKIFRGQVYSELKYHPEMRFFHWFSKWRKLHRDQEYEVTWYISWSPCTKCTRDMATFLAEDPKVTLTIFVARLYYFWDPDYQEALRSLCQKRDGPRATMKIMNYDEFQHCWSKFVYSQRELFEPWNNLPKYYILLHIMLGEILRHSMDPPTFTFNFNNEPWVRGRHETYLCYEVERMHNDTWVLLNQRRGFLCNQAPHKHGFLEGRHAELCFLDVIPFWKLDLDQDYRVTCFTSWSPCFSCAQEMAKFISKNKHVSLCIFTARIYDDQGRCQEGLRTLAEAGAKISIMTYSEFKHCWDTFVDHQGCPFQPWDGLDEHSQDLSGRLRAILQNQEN
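Read-out is eYFP fluorescence (Ex 488/Em 500-530) from Vif-expressing HeLa A3G-eYFP cells; more signal means A3G escaped Vif-mediated degradation. Cells plated overnight, compound pinned in, incubated overnight at 37 deg C.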
Apoferritin bind: binds horse apoferritin like a general anesthetic; P02791; apoferritin/1-aminoanthracene competitive binding, fluorescence; Potency, µM (highest dose often 77.5 µM), hits mostly inhibitors; 350,000 tested, 0.074% active; AID 485281; further: nearly all actives have a fitted effect of over 20% in size
Target sequence (P02791 2-175 limits assumed): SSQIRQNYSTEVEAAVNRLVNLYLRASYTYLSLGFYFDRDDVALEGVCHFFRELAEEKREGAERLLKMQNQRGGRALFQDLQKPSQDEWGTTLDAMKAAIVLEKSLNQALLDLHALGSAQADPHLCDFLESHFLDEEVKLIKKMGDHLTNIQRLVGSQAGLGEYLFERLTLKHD
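Horse-spleen apoferritin (10 uM) in 50% saturated 1-aminoanthracene in PBS was incubated 10 min at room temperature with compound. Fluorescence (ex 380, em 535 nm) was normalized to free and bound 1-AMA, with concentration-response fitted by a four-parameter Hill equation.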
Vif-A3F inh: Vif-A3F binding inhibition; AID 602313; Potency, µM (top dose mostly 46.1 µM); HeLa A3F-eYFP + Vif (tagged APOBEC3F with the HIV-1 protein that degrades it), YFP fluorescence increase; 390,000 tested, 0.2% active; further: nearly all actives have a fitted effect of over 65% in size
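Fluorescence increase (Ex 488/Em 500-530) after overnight compound treatment at 37 deg C flags inhibition of Vif-driven A3F-eYFP loss in stable HeLa A3F-eYFP/Vif cells seeded overnight beforehand.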
Epigenetic reg: derepresses silenced GFP reporter in murine cells | murine LDR cells, GFP reporter derepression, 30 h | Potency, µM (highest dose often 53.9 µM), actives largely listed as activators | 280,000 tested, 0.2% active | AID 1865; further: nearly all actives have a fitted effect of over 60% in size
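Murine LDR cells carrying a silenced, genomically integrated CMV-driven GFP reporter were exposed to compound for 30 hours at 37 C. After PBS washes, GFP-positive cells (20–120 um objects) were counted by laser-scanning microplate cytometry.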
LDHA inh: blocks human lactate dehydrogenase A; AID 1347041; purified LDHA, NADH/diaphorase-resazurin fluorescence; hits give low values; 480,000 tested, 0.15% active; activity change, % (values are at about 110 or 230 µM); in the data active means activity change below about -30%; inconclusive means mostly about -25% to -30%
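Human LDH5 (2 nM) was incubated with 0.06 mM NADH and 0.2 mM pyruvate for 5 min at room temperature in Tris pH 7.4. Remaining NADH was coupled through diaphorase/resazurin, and resorufin fluorescence was read at 0 and 20 min.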
C127i cell count: changes parental c127i cell counts in epigenetic modulator counter-screen | AID 493065 | shares compounds with Epigenetic reg | mouse c127i parental cells, fluorescent cell count, 30 h | 60 tested, 20% active | Potency, µM, actives largely listed as activators
HCC4017 tox: reduces HCC4017 lung cancer cell viability among epigenetic modulators; Potency, µM (titrated, usually from 46.1 µM), hits mostly cytotoxic; HCC4017 NSCLC viability, CellTiter-Glo ATP luminescence, 72 h; 45 tested, 30% active; shares compounds with Epigenetic reg
H358 tox: epigenetic modulators: cytotoxicity in H358 lung cancer cells. shares compounds with Epigenetic reg. H358 NSCLC viability, ATP luminescence, 72 h. Potency, µM (top dose mostly 46.1 µM), hits mostly cytotoxic. 45 tested, 30% active
A number is an active result; – = inactive; ? = inconclusive; · = no result shown; ! = repeats disagree. Only some compounds are listed: those with a hit (about 0.49% of all), similar ones and a draw of the others. Unless noted, the call rests on the fitted dose curve; in most records, active means well fitted curve in the direction sought with a large enough effect; inconclusive means small, poorly fitted or top-dose-only effect, or another doubt; inactive means no such curve, though single readings can be large; an effect the other way counts as inactive or inconclusive.

SMILES	Vif-A3G inh	Apoferritin bind	Vif-A3F inh	Epigenetic reg	LDHA inh	others
C/C(=N\NC(N)=S)C12CC3CC(CC(C3)C1)C2	?	8.9µM	–	–	–
Cc1cc(N(CCCl)CCCl)ccc1C=Cc1ccncn1	?	·	25µM	·	–
CC[C@]1(O)CC(O[C@@H]2CC(N(C)C)C(O)C(C)O2)c2c(cc3c(c2O)C(=O)c2c(O)cccc2C3=O)C1C(=O)OC (stereo not given in full)	·	–	·	6.3µM	·
COc1ccccc1CN1CCN(C(=O)COc2ccc3ccccc3c2)CC1	–	–	–	·	–
O=C1NC(=O)N(Cc2cccs2)C(=O)/C1=C/c1ccc(N2CCOCC2)cc1	–	–	–	–	-46
CN(C)C(=O)Oc1ccc2c(c1)O/C(=C\c1ccc(Cl)cc1)C2=O	–	–	–	·	–
C[C@H]1C[C@@H](C)C(=O)[C@@H]([C@H](O)CC2CC(=O)NC(=O)C2)C1	–	–	–	?	–	C127i cell count=–
CCOC(=O)CNC(=O)N1Cc2cc(-c3ccccc3)ccc2-n2nncc2C1	–	·	·	·	–
CCC(N)Cc1c[nH]c2ccccc12 (stereo not given)	–	–	–	–	–
Fc1ccc(CCNCc2ccc(Cl)c(Cl)c2)cc1	–	–	–	–	–
COc1ccccc1-n1c(/C=C/c2ccc(O)cc2)nc2ccccc2c1=O	–	–	10µM	·	–
S=C(NCCc1ccccc1)N1Cc2ccccc2-n2nncc2C1	–	·	–	·	-36
C=CCn1c(O)c(/C=C2/C=c3ccccc3=N2)c(=O)[nH]c1=S	–	–	–	·	–
COc1ccc(/C=C2\Oc3cc(OC(=O)N4CCOCC4)ccc3C2=O)c(OC)c1	?	–	25µM	–	–
c1ccc(CN2Cc3ccccc3-n3nncc3C2)cc1	–	·	–	·	–
COc1ccccc1-n1c(/C=C/c2ccccc2)nc2ccccc2c1=O	–	–	–	–	–
Cc1ccc(CN2CCN(Cc3ccccc3F)CC2)cc1	–	–	–	–	-35
CCN(CC)c1ccc2c(c1)oc(=O)c1c(Cl)cc(=O)oc12	?	–	25µM	8.9µM	–	C127i cell count=32µM
CCOC(=O)CNC(=O)N1Cc2ccccc2-n2nncc2C1	–	·	–	·	-33
Cc1cc(OCC(=O)N2CCC(C(=O)NCC(C)C)CC2)c2c3c(c(=O)oc2c1)CCCC3	–	–	–	·	–
COc1ccccc1N1CCN(Cc2ccc(Cl)cc2Cl)CC1	–	–	–	–	–
O=Cc1c(C(=O)O)n(Cc2ccc(Cl)cc2)c2ccccc12	?	–	10µM	–	–
CCOP(=O)(Nc1ccc2c(c1)C(=NNC(N)=S)c1ccccc1-2)OCC	?	·	–	·	–
CN(CCOc1ccc(C=C2C(=O)NC(=O)NC2=O)cc1)c1ccccn1	–	?	–	–	-32
O=c1cc(C(F)(F)F)c2cc3c4c(c2o1)CCCN4CCC3	–	–	?	7.1µM	–
SMILES	Vif-A3G inh	Apoferritin bind	Vif-A3F inh	Epigenetic reg	LDHA inh	others
c1cc(Cc2cnc[nH]2)ccn1	·	–	·	–	·
COc1ccc(CN2CCN(Cc3ccccc3OC)CC2)cc1	–	–	–	·	-37
CC1CCCN(C(=O)c2ccc(N3CC4CC(C3)c3cccc(=O)n3C4)c([N+](=O)[O-])c2)C1 (stereo not given)	–	–	–	–	–
CC(C(O)c1ccccc1)N(C)CCn1cnc2c1c(=O)n(C)c(=O)n2C (stereo not given)	–	–	–	–	–
S=C(NCCc1ccccc1)N1Cc2cc(-c3ccccc3)ccc2-n2nncc2C1	–	·	·	·	–
Cc1ccc(CN2CCN(Cc3ccc(F)cc3)CC2)cc1	·	·	·	·	–
CCN1C(=O)NC(=O)/C(=C\c2ccc(N3CCOCC3)cc2OC)C1=O	·	–	·	–	·
O=C1NC(=O)N(c2ccc3c(c2)OCO3)C(=O)/C1=C\c1ccc(N2CCCCC2)o1	–	–	4.5µM	–	–
CCN(CC)P(=O)(NC(=O)C(Cl)(Cl)Cl)N(CC)CC.[Cl-].[Cl-].[Cl-].[Nd+3]	–	–	–	–	-49
c1coc(CN2Cc3ccccc3-n3nncc3C2)c1	–	·	–	·	-32
Cn1c[n+](C)cc1C(O)c1ccccc1 (stereo not given)	–	–	–	–	-61!
CC1=C(C(=O)O)N2C(=O)C(NC(=O)CCCC(=O)O)C2SC1 (stereo not given)	–	–	–	–	–
COC(=O)C1=C(c2cccc(C#N)c2)C[C@@H]2CC[C@H]1N2C(=O)N1CCc2cc(OC)c(OC)cc2C1	–	·	–	·	–
Cc1ccccc1N1C(=O)NC(=O)/C(=C/c2ccc(N3CCOCC3)o2)C1=O	–	–	?	–	–
COc1ccc(OC)c(N2C(=O)NC(=O)/C(=C\c3ccc([N+](=O)[O-])s3)C2=O)c1	–	?	–	?	–	C127i cell count=–;HCC4017 tox=–;H358 tox=–
COc1ccccc1-n1c(O)c(C=NCCCn2ccnc2)c(=O)[nH]c1=O	–	–	·	–	–
CCOc1ccccc1N1C(=O)NC(=O)/C(=C/c2ccc3c4c(cccc24)CC3)C1=O	–	–	–	–	-72
COc1ccccc1CN1CCN(Cc2ccc(Cl)cc2)CC1	–	–	–	–	-34

Source: PubChem
